These sequences were tested against CDC42SE1 (assay: pooled miR-30 sensor sort-seq; sequence = guide strand). Settings: shRNA.

First: TGGGGTTTCTCTACCACACAGC
Second: TCATGGCAAGTCCATCTCCGGC
The sensor-assay potency score (higher = more potent) of the first is higher: -1.01 for the first, -1.88 for the second.

Compared with TCTTCTTCTTCGGCTGGGGTTT, TTTCTCTACCACACAGCAGCCC is higher in sensor-assay potency score (higher = more potent): -1.24 for the first, -0.51 for the second.

Going from TGAACTGCACCTGTCATGGCAA to ATCTCATCTGCTCCTGAACTGC, the sensor-assay potency score (higher = more potent) falls from -0.419 to -1.52.

First: TCATCTGCTCCTGAACTGCACC
Second: TGCTCCATGGCCTATCTCGGTT
The sensor-assay potency score (higher = more potent) of the first is higher: -1.23 for the first, -1.52 for the second.

ATCATGGTCCGGTCAATCCGTC gave a sensor-assay potency score (higher = more potent) of -1.39.

What follows are sequences tested against CDCA7L in the same assay as above. Settings: shRNA.

Compared with TAGACCTGCTTCTTCTAGGGGT, TAGCCTTATCTTCTTCTTCATC is lower in sensor-assay potency score (higher = more potent): 0.0946 for the first, -1.31 for the second.

First: TTCTGTATAAAAACACAACTGT
Second: TATCATAGATTTTATCTCGAAC
The sensor-assay potency score (higher = more potent) of the first is higher: -0.22 for the first, -0.423 for the second.

Going from TTCGGTGATATCCTCCACTGGC to TTTTCTAAGTCCTCTTCGGTGA, the sensor-assay potency score (higher = more potent) rises from 0.00353 to 0.0411.

Going from TATACGGTGACGTCGTCTGTAC to TCGCACACCACAGCAACCCTGG, the sensor-assay potency score (higher = more potent) falls from -0.513 to -0.788.

Compared with AAACTCTTCATCATCACTGGGG, TAGTGAGTCAAAACTATCGCAG is lower in sensor-assay potency score (higher = more potent): 0.515 for the first, -0.978 for the second.

In the case of TAAAAATTCTTCTTAGCTCTTC, the sensor-assay potency score (higher = more potent) is reported as 0.664.

What follows are sequences tested against CDCA8 in the same assay as above. Settings: shRNA.

First: TTGGTCTTCAGTAAACAGGGAT
Second: TTGCTTGATTCGTATTTCCACT
The sensor-assay potency score (higher = more potent) of the first is higher: -0.3 for the first, -0.831 for the second.

First: TTCACGGTCGAAGTCTTTCAGA
Second: TTCATCTACCTGTATTACCTTT
The sensor-assay potency score (higher = more potent) of the first is lower: -1.11 for the first, -0.507 for the second.

Going from TCTACCTGTATTACCTTTCGTG to TTACCTTTCGTGTTTTGGCAGA, the sensor-assay potency score (higher = more potent) falls from -0.22 to -0.552.

Going from TATCATTTCATCTACCTGTATT to TTCGTATTTCCACTTCACGGTC, the sensor-assay potency score (higher = more potent) rises from -1.16 to -0.813.

First: TAAACATAAAACACTGCTCCAC
Second: TTTGCTGTCAGCAAGAGGGCTG
The sensor-assay potency score (higher = more potent) of the first is lower: -0.305 for the first, -0.00778 for the second.

TATCTGAGCCTAAACCTCCCGG showed a sensor-assay potency score (higher = more potent) of -0.819.

These sequences were tested against CDH19 in the same assay as above. Settings: shRNA.

Compared with TACTTGTAGTGATTGTACCATT, TTGATATTGAACACTTTGCTCC is higher in sensor-assay potency score (higher = more potent): -0.931 for the first, -0.145 for the second.

Compared with TAACTTTTGCTCTAATACCGTA, ATCAGTATTAGCTTCTTCGAGC is lower in sensor-assay potency score (higher = more potent): -0.771 for the first, -1.26 for the second.

First: TAGTCTGAATTACCTGACCAGA
Second: TTAATTAATACACTTGTTGTTC
The sensor-assay potency score (higher = more potent) of the first is lower: -1.28 for the first, -0.144 for the second.

Going from TTTCTCAGGAAATAGAATCTGT to TTTTCCAGAATGAATTTCCTGA, the sensor-assay potency score (higher = more potent) falls from 0.0652 to -0.246.

With TATTGGAATATATTCTCTCTGA the sensor-assay potency score (higher = more potent) was -0.596.
